Compound activity: PubChem, National Center for Advancing Translational Sciences (NCATS)
Compounds with a hit are over-represented: about 19% of the library has one in this group of screens.
IL1B secr inh – blocks inflammasome-driven IL-1 beta release; THP-1 LPS/ATP IL-1B secretion, AlphaLISA, 16 h; stronger effect = lower value; activity change, % at 57.5 µM; actives 4.7% (n = 360,000); AID 743279; in the data active means activity change below about -50%; inconclusive means mostly about -30% to -49%; further: on the % scale 0 is the no-effect control and ±100 the full control effect
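THP-1 cells pretreated 1 hr with compounds (up to 57.5 uM final), then stimulated with LPS (250 ng/mL final) plus ATP (1.25 mM final); secreted IL-1B measured by AlphaLISA after 16 hr, decreased signal indicating inhibition.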
TDP1 inh – inhibitors of human tyrosyl-DNA phosphodiesterase TDP1; Potency, µM (top dose mostly 130 µM), for the others: at the top dose activity change, negative = inhibition, most hits filed as inhibitors; recombinant TDP1, AlphaScreen DNA substrate cleavage; actives 0.28% (n = 350,000); further: potency means the concentration at half of the fitted maximal effect; on the % scale 0 is the no-effect control and ±100 the full control effect; nearly all actives have a fitted effect of over 40% in size
Target sequence (Q9NUW8 whole entry, looked up): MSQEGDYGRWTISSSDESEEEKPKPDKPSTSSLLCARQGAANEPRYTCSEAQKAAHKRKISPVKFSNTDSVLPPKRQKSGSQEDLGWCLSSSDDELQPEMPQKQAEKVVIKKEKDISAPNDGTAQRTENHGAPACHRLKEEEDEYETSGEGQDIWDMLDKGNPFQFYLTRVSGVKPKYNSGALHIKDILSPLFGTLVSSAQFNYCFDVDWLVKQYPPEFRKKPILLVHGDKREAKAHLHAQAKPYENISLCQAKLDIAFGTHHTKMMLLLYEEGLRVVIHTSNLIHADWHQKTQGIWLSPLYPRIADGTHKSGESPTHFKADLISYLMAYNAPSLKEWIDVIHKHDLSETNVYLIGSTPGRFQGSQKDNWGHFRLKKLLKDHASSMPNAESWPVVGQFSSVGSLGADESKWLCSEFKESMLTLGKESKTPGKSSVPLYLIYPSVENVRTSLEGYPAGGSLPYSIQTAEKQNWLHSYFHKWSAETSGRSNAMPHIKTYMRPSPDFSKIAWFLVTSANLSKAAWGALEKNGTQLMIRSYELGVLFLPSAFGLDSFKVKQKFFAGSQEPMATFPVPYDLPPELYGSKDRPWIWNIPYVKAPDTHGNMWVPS
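Recombinant E. coli-expressed Tdp1 (1 nM) preincubated with compound 15 min at RT, then 5'-biotin/3'-phosphotyrosine-FITC DNA substrate (15 nM) added for 5 min. AlphaScreen beads (10 ug/ml) added, 10 min RT; tyrosine-FITC cleavage read as signal loss.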
TGFb inhibitor – inhibitors of TGF-b signaling. HepG2 CAGA-GFP TGF-b/SMAD3 reporter, GFP fluorescence, 18 h; TGF-beta stimulated, 500 pg/mL final. Potency, µM (titrated, usually from 46.1 µM), inactives show at the highest dose activity, negative = inhibition, usual class: inhibitors. actives 1.2% (n = 410,000); further: potency means the concentration at half of the fitted maximal effect; on the % scale 0 is the no-effect control and ±100 the full control effect; nearly all actives have a fitted effect of over 65% in size
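Smad-responsive CAGA-GFP expression was quantified in HEPG2 cells exposed to compounds and 500 pg/mL final TGF-beta for 18 h at 37 degrees C; unstimulated wells defined full inhibition.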
DT40 TDP1 no CPT – qHTS for Inhibitors of human tyrosyl-DNA phosphodiesterase 1 (TDP1): qHTS in cells in absence of CPT. DT40 Tdp1-/- hTDP1 cells, no CPT, ATP luminescence, 48 h. Potency, µM (highest dose often 46.2 µM), for inactives: at the highest dose activity change, negative = growth inhibition, usual class: inhibitors. actives 15% (n = 420,000). AID 686978, 2013; further: potency means the concentration at half of the fitted maximal effect; on the % scale 0 is the no-effect control and ±100 the full control effect; nearly all actives have a fitted effect of over 55% in size
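Chicken DT40 Tdp1-/- cells complemented with human TDP1, screened without camptothecin (DMSO vehicle only), 400 cells/well. Compounds pin-transferred, cells incubated at 37 °C for at least 48 hr. Growth read as ATP-dependent luminescence (CellTiter-Glo, 30 min at RT).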
TDP1 cell CPT – growth inhibition of DT40 Tdp1-/-;hTDP1 cells with camptothecin (screen for TDP1 inhibitors). AID 686979. actives 12% (n = 420,000). chicken DT40 Tdp1-/-;hTDP1 cells + 20 nM CPT, ATP luminescence, 48 h. Potency, µM (highest dose often 46.2 µM), inactives show at the top dose activity change, negative = growth inhibition, hits mostly inhibitors; further: potency means the concentration at half of the fitted maximal effect; on the % scale 0 is the no-effect control and ±100 the full control effect; nearly all actives have a fitted effect of over 55% in size
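Chicken DT40 Tdp1-/- cells stably complemented with human TDP1 were seeded at 400 cells/well in medium containing 20 nM camptothecin, exposed to pin-transferred compounds, and grown at 37 °C for at least 48 hr. Viability was read as ATP luminescence.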
HepG2 viability – HepG2 cytotoxicity, counter-screen for TGF-b inhibitors; HepG2 CAGA-GFP viability, ATP luminescence, 18 h; Potency, µM (series often up to 46.1 µM), for the others: top-dose activity change, negative = cytotoxicity, hits mostly cytotoxic; actives 0.76% (n = 410,000); AID 588856; further: potency means the concentration at half of the fitted maximal effect
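CellTiter-Glo luminescence gave cytotoxicity after 18 hours at 37 degrees C. The cells were HepG2 CAGA-GFP in 1% FBS DMEM, stimulated with 500 pg/mL TGF-beta after compound addition. %Activity was normalised to no-cell wells (complete cell-killing) and DMSO (no toxicity), and curves were fitted and classified.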
* = called active by the depositor; ? = inconclusive; · = not tested or not shown; ! = not confirmed by another sample; [ ] = remark or other dose. Unless noted, the call rests on the fitted dose curve; in most records, active means well fitted curve in the direction sought with a large enough effect; inconclusive means small, poorly fitted or top-dose-only effect, or another doubt; inactive means no such curve, though single readings can be large; an effect the other way counts as inactive or inconclusive.

SMILES	IL1B secr inh	TDP1 inh	TGFb inhibitor	DT40 TDP1 no CPT	TDP1 cell CPT	HepG2 viability
Cc1ccnc(SCCn2c(N3CCC(C)CC3)nc3c2c(=O)n(C)c(=O)n3C)n1	48	·	1%	23µM*	?	-5%
CN(C)c1ccc(NC(=O)CSc2nc3ccccc3c(=O)n2C2CCCCC2)cc1	-51*	11%	17%	18µM*	?	-4%
CN(C)Cc1ccccc1-c1cc(N(C)Cc2ccco2)ncn1	·	·	·	-3%	-3%	·
COc1ccc(/C(C)=N/Nc2nc(C)cc(-c3ccccc3)n2)cc1	-16	·	-11%	4.6µM*	4.1µM*	-37%
CCN(CC)C(=O)Cn1c(SCCOc2ccc(Cl)cc2)nc2ccccc21	·	6%	?	21µM*	?	-8%
COC1=C(Nc2ccc(OC)cc2)C(=O)c2ccccc2C1=O	?	12%	16µM*	15µM*	29µM*	-58%
CCCCc1ncc(CN2CCC(n3nccc3NC(=O)c3ccccc3Cl)CC2)[nH]1	-10	3%	3%	3%	-22%	0%
CSCCC(NC(=O)/C(=C/c1ccco1)NC(=O)c1ccco1)C(=O)O (stereo not drawn)	·	·	10%	?	-5%	-3%
CC1(C)C2CCC1(C)C(Nc1ccccc1)C2 (stereo not drawn)	21	6%	-4%	2%	?	-50%
COc1ccc(-c2nc(C)c(CCNC(=O)c3ccccc3Br)s2)cc1OC	·	3%	-16%	?	?	-19%
CC(=O)OCC(NC(=O)C1CCCN1C(=O)OC(C)(C)C)C1OC(n2ccc(=O)[nH]c2=O)C(OC(C)=O)C1OC(C)=O (stereo not drawn)	·	6%	-4%	·	·	14%
Cc1cc(/C=N/NC(=O)c2cccc([N+](=O)[O-])c2)c(C)n1-c1ccc(Cl)cc1Cl	-61*	6%	6%	?	?	-7%
O=C(NCCN1C(=O)S/C(=C\c2ccc(OC(F)F)cc2)C1=O)[C@@H]1CCCN1C(=O)c1cccs1	?	3%	-16%	?	?	-22%
COc1cc2nc(CN(CCO)C3CS(=O)(=O)CC3O)nc(N3CCCCC3)c2cc1OC (stereo not drawn)	·	·	·	-4%	-6%[9.04 µM]	·
CN(C(=O)c1ccc(NC(=O)Cc2ccc(NC(=O)C3CCN(C(=O)C4CCCCC4)CC3)cc2)cc1)C1CC1	-61*	10%	2%	?	?	10%
CCN(CC)S(=O)(=O)c1ccc(N=Nc2c(C)[nH]n(C(N)=S)c2=O)cc1	3	9%	-18%	-27%	-24%	-10%
Cc1ccc(Nc2nc(N)c(C#N)c(CC#N)c2C#N)cc1	-97*	-3%	8%	2%	-15%	-8%
COC(=O)C1=C(N)Oc2cc(C)n(C)c(=O)c2C1c1ccc(Cl)cc1 (stereo not drawn)	10	2%	?	15µM*	?	2%
CCOc1cc(C(=O)OCc2cc(=O)n3nc(CC)sc3n2)cc(OCC)c1OCC	·	1%	?	?	18µM*	-1%
COC(=O)c1c(-c2cccs2)csc1NC(=O)c1ccc(Br)cc1	·	?	-8%	?	?	-2%
CC(=O)c1cccc(Nc2cc(C)nc3c(C)cc(C)cc23)c1	-53*	3%	?	15µM*	?	-44%
Clc1ccc(Cn2ncc3c(NCc4ccccc4)ncnc32)cc1	-2	2%	2%	4.1µM*	4.6µM*	-30%
COc1ccc(NC(=O)c2ccco2)cc1NC(=O)c1cc(Cl)ccc1OC	·	-5%	-8%	-24%	-11%	0%
Cc1ccc(CNC(=O)C2CC(c3cccc(F)c3)=NO2)cc1 (stereo not drawn)	12	-4%	-20%	-12%	0%	-7%
Cc1ccc(S(C)(=O)=O)cc1C(=O)OCC(=O)N(Cc1ccccc1)Cc1ccccc1	-3	0%	-13%	16µM*	21µM*	-21%
SMILES	IL1B secr inh	TDP1 inh	TGFb inhibitor	DT40 TDP1 no CPT	TDP1 cell CPT	HepG2 viability
Cc1ccc(-n2nc(C)c3c(C(F)(F)F)cc(-c4cccnc4)nc32)cc1Cl	·	-5%	-42%	1%	0%	0%
Cc1c(C(=O)N(Cc2cccc(F)c2)C2CCS(=O)(=O)C2)oc2cc(Br)ccc12 (stereo not drawn)	·	9%	?	18µM*	?	-15%
CCOc1ccc(NC2=C(OC)C(=O)c3ccccc3C2=O)cc1	-83*	12%	11µM*	?	21µM*	-83%
O=C(Cc1c(F)cccc1Cl)Nc1ccccc1N1CCCCC1	15	-5%	?	?	16µM*	-19%
O=C(c1ccc(N2CCCCC2)c([N+](=O)[O-])c1)N(Cc1ccccc1)c1ccccn1	?	5%	-5%	18µM*	16µM*	-8%
Cc1ccc(S(=O)(=O)N2CCN(c3nn(C)c(=O)n(C)c3=O)CC2)cc1C	-2	1%	-11%	?	7.3µM*	-30%
CCOc1cccc(-c2cc(C(=O)N3N=C(C)CC3(O)C(F)F)c3ccccc3n2)c1 (stereo not drawn)	-64*	3%	5%	?	16%	2%
COc1cc(CNC2CCCC2)cc(Cl)c1OCc1ccccc1Cl	-94*	5%	?	23µM*	23µM*	-99%
COC(=O)c1cccc(Nc2c(-c3ccc(SC)cc3)nc3nc[nH]n23)c1	·	9%	23%	-16%	-15%	-22%
CCOCCn1c(=O)c2c(nc3n2CC(C)CN3CCc2ccccc2)n(C)c1=O (stereo not drawn)	-5	2%	-1%	?	26µM*	1%
CCOC(=O)[C@H]1[C@H]2COc3ccc(Cl)cc3[C@@H]2N2C(=O)c3ccc(Cl)cc3NC(=O)[C@@]12C	-7	3%	14%	18µM*	?	-38%
Cc1nc(-c2c(C(F)(F)F)noc2-c2ccc(O)cc2O)cs1	0	2%	-12%	?	?	-19%
N#Cc1ccccc1CN1C(=O)c2ccccc2Sc2ccc(C(=O)OCc3ccco3)cc21	·	3%	-8%	·	·	-9%
